# Assay results as given in ChEMBL document CHEMBL3433997, “St. Jude Leishmania screening dataset” (2016).
# What was measured:
# Format in all cases: functional
# [1] = target: Solute carrier family 2, facilitated glucose transporter member 1 (Homo sapiens) (UniProt P11166); assay: ST_JUDE_LEISH: Cytotoxicity at 2uM final concentration against transgenic Leishmania Mexicana promastigotes LmGLUT1 that are glucose transport deficient and complemented with the human glucose transporter GLUT1. Activity is measured by DNA content using SYBR green in vitro
# [2] = target: Hexose transporter 1 (Plasmodium falciparum) (UniProt O97467); assay: ST_JUDE_LEISH: Cytotoxicity at 2uM final concentration against transgenic Leishmania Mexicana promastigotes LmPfHT that are glucose transport deficient and complemented with the Plasmodium falciparum hexose transporter. Activity is measured by DNA content using SYBR green in vitro
# [3] = target: Glucose transporter (Leishmania mexicana) (UniProt O61059); assay: ST_JUDE_LEISH: Cytotoxicity at 2uM final concentration against transgenic Leishmania Mexicana promastigotes LmGT2 that are glucose transport deficient and complemented with the L. Mexicana glucose transporter 2. Activity is measured by DNA content using SYBR green in vitro
# Chain of Solute carrier family 2, facilitated glucose transporter member 1 (Homo sapiens) (P11166 whole entry): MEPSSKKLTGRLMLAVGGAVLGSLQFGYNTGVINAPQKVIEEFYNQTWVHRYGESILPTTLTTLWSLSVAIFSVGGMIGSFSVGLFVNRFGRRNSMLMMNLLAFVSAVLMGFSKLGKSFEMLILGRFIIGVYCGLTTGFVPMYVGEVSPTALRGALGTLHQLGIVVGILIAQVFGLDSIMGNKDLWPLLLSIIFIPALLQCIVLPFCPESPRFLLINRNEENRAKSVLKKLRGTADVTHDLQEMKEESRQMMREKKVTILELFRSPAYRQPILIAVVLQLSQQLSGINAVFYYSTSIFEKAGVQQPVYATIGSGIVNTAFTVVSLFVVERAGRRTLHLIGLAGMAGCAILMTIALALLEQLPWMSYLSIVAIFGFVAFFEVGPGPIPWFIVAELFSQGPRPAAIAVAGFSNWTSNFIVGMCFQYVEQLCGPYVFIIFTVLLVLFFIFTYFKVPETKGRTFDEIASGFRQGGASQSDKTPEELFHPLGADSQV
Structure (SMILES),inhibition [1],inhibition [2],inhibition [3]
CCOC(=O)c1cn(CC)c2cc(N3CCCCC3)c(F)cc2c1=O,3.39%,3.64%,4.37%
CC(Cc1ccc(NC(=O)c2ccc(CC(C)NCc3ccc(Cl)cc3)cc2)cc1)NCCc1cccc(Cl)c1 (centres undefined),10.3%,6.78%,1.33%
CC(C)NCc1cccc(-c2ccc(NC(=O)c3cccc(C#N)c3)cc2)c1,0.25%,0.74%,2.32%
CCC(NC[C@@H](O)[C@H](Cc1ccccc1)NC(=O)c1cc(C2CCCC2)cc(N2CCCC2=O)c1)c1cccc(Cl)c1 (some centres undefined),2.16%,2.04%,4.65%
COc1ccc(C=NNc2cc(C)nc3ccc(OC)cc23)c(OC)c1,8%,7.55%,2.56%
CCC(CC)OC(=O)C(C)c1cccc(C(=O)c2ccccc2)c1 (centres undefined),2.22%,-0.21%,1.64%
Cc1ccc(C)c(C2CCN(CCCCNC(=O)c3ccc(NC(=O)c4ccc(Cl)cc4)cc3)CC2)c1,-1.18%,0.21%,0.05%
CCN1CCN(c2cc(C)c3cc(NC(=O)c4ccc([N+](=O)[O-])c(C)c4)ccc3n2)CC1,3.68%,5.06%,7.26%
Clc1ccc(CNCCCCCCNCc2ccc(Cl)cc2)cc1,-1.01%,1.71%,-1.04%
O=C(NCc1ccc(F)cc1)Nc1ccc(-c2ccc(-c3nc4ccccc4[nH]3)cc2)cc1,1.28%,-0.46%,0.75%
CC1CCCN(C(=O)C(C)Nc2cc(Cl)ccc2N2CCOCC2)C1 (centres undefined),1.2%,1.09%,-0.78%
COc1ccc(NC(=O)Nc2cccc(-c3ccc(-c4nc5cc(C(F)(F)F)ccc5[nH]4)cc3)c2)cc1,0.43%,-0.19%,-2.91%
Cn1ccnc1CNC(=O)c1ccc(-c2cccc(-c3nc4cc(F)ccc4[nH]3)c2)cc1,-2.64%,0.96%,1.38%
COc1cccc(NC(=O)Cn2c(C)c(C(=O)C(F)(F)F)c3ccccc32)c1,2.88%,1.7%,2.26%
CN(C)C(CNC(=O)c1cc(-c2ccncc2)c(-c2ccc(Cl)c(O)c2)o1)c1ccccc1 (centres undefined),1.95%,1.6%,8.87%
Cn1ccnc1-c1nc2ccccn2c1NCC(=O)Nc1ccccc1N1CCCCC1,-1.68%,-2.15%,0.02%
COc1ccc(NS(=O)(=O)c2ccccc2Br)cc1N1CCN(C)CC1,0.24%,-0.27%,3.86%
Cc1cc(NC(=O)Nc2cccc(C#N)c2)c2ccccc2n1,4.37%,4.11%,3.04%
CN(Cc1ccccc1)C1CCCN(c2cc(NC(=O)c3ccc(F)cc3)ccn2)C1 (centres undefined),-0.91%,-2.04%,0.07%
Cc1cc2ccccc2n1CC(=O)N1CC(C(=O)N2CCCCC2)Oc2ccccc21 (centres undefined),-0.25%,3.02%,2.89%
COc1ccc(-c2ccccc2OCCCNc2nc(NCCc3ccc(O)cc3)nc(N3CCNCC3)n2)cc1,1.12%,3.49%,2.75%
CCCCOc1cc(C)nc2ccc(NC(=O)COCC(=O)Nc3ccc4nc(C)cc(OCCCC)c4c3)cc12,14.9%,13.7%,11.2%
CCCC[C@@H](C(=O)NCc1ccccc1C(F)(F)F)N1C(=O)CCC1C(=O)Nc1ccc([N+](=O)[O-])cc1 (some centres undefined),1.1%,2.37%,2.75%
